Hit rate of the full screen: of about 5,500 compounds, about 2,000 (36%) were called active. About 18% were inconclusive and are not listed. No stated cut-off is given here; in the data, active means normalized growth mostly below about 0.91 (no sharp cut-off); inconclusive means no clear call, values can overlap the other calls; inactive means mostly above about 0.92. This is one part of the list.
Assay: chemical genetic growth profiling, strain panel (AID 1159580);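 further: tested at 20 µM; growth read once vehicle control cultures reached saturation at 30 °C; 1 = growth at the plate median or of vehicle wells; lower values mean less growth of the strain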
Details: growth OD

Measured: normalized growth

COc1cc2c(cc1OC)Cc1cc(OC)c(OC)cc1Cc1cc(OC)c(OC)cc1C2
inactive: S. cerevisiae deletion strains, locus YJR066W, strain TOR1, hits give low values 0.974 | S. cerevisiae deletion strains, locus YJR075W, strain HOC1, hits give low values 1.02 | S. cerevisiae deletion strains, locus YKL009W, strain mrt4, hits give low values 0.942 | S. cerevisiae deletion strains, locus YKL068W, hits give low values 1.02 | S. cerevisiae deletion strains, locus YKL085W, strain MDH1 (second series), hits give low values 0.927 | S. cerevisiae deletion strains, locus YKL085W, strain MDH1, hits give low values 0.927 | S. cerevisiae deletion strains, locus YKL160W, strain elf1, hits give low values 1.02 | S. cerevisiae deletion strains, locus YKL190W, strain CNB1, hits give low values 0.992 | S. cerevisiae deletion strains, locus YKR001C, strain vps1, hits give low values 1.04 | S. cerevisiae deletion strains, locus YKR026C, strain gcn3, hits give low values 1 | S. cerevisiae deletion strains, locus YKR091W, strain srl3, hits give low values 1.03 | S. cerevisiae deletion strains, locus YLL001W, strain dnm1, hits give low values 1.01 | S. cerevisiae deletion strains, locus YLL026W, hits give low values 1.04 | S. cerevisiae deletion strains, locus YLL041C, strain sdh2, hits give low values 1.03 | S. cerevisiae deletion strains, locus YLR027C, strain aat2, hits give low values 1.03 | S. cerevisiae deletion strains, locus YLR039C, strain RIC1, hits give low values 1.05 | S. cerevisiae deletion strains, locus YLR058C, strain SHM2, hits give low values 1.02 | S. cerevisiae deletion strains, locus YLR102C, strain apc9, hits give low values 1.03 | S. cerevisiae deletion strains, locus YLR113W, strain HOG1, hits give low values 1.05 | S. cerevisiae deletion strains, locus YLR221C, strain rsa3, hits give low values 1.04 | S. cerevisiae deletion strains, locus YLR258W, strain gsy2, hits give low values 1.03 | S. cerevisiae deletion strains, locus YLR262C, strain YPT6 (second series), hits give low values 1.05 | S. cerevisiae deletion strains, locus YLR262C, strain YPT6, hits give low values 1.08 | S. cerevisiae deletion strains, locus YLR268W, strain sec22, hits give low values 1.04 | S. cerevisiae deletion strains, locus YLR320W, strain mms22, hits give low values 1.03 | S. cerevisiae deletion strains, locus YLR330W, strain CHS5, hits give low values 1.01 | S. cerevisiae deletion strains, locus YLR342W, strain FKS1 (second series), hits give low values 1 | S. cerevisiae deletion strains, locus YLR342W, strain FKS1, hits give low values 1.04 | S. cerevisiae deletion strains, locus YLR357W, strain rsc2, hits give low values 1.05 | S. cerevisiae deletion strains, locus YLR370C, strain arc18, hits give low values 1.03 | S. cerevisiae deletion strains, locus YLR371W, strain rom2, hits give low values 1.03 | S. cerevisiae deletion strains, locus YLR384C, strain iki3, hits give low values 1.03 | S. cerevisiae deletion strains, locus YLR418C, strain cdc73, hits give low values 1.04 | S. cerevisiae deletion strains, locus YML016C, strain PPZ1, hits give low values 1.01 | S. cerevisiae deletion strains, locus YML032C, strain rad52, hits give low values 1.01 | S. cerevisiae deletion strains, locus YML120C, strain ndi1, hits give low values 1.02 | S. cerevisiae deletion strains, locus YML124C, strain tub3, hits give low values 1.06 | S. cerevisiae deletion strains, locus YMR058W, strain fet3, hits give low values 1.03 | S. cerevisiae deletion strains, locus YMR078C, strain ctf18, hits give low values 1.04 | S. cerevisiae deletion strains, locus YMR125W, strain sto1, hits give low values 1.05 | S. cerevisiae deletion strains, locus YMR129W, hits give low values 1.04 | S. cerevisiae deletion strains, locus YMR205C, strain PFK2, hits give low values 1.05 | S. cerevisiae deletion strains, locus YMR223W, strain ubp8, hits give low values 1.03 | S. cerevisiae deletion strains, locus YMR231W, strain pep5, hits give low values 1.03 | S. cerevisiae deletion strains, locus YMR263W, strain SAP30, hits give low values 1.01 | S. cerevisiae deletion strains, locus YMR307W, strain GAS1, hits give low values 1.04 | S. cerevisiae deletion strains, locus YNL067W, strain RPL9B, hits give low values 1.03 | S. cerevisiae deletion strains, locus YNL071W, strain lat1, hits give low values 1.03 | S. cerevisiae deletion strains, locus YNL183C, strain NPR1, hits give low values 0.956 | S. cerevisiae deletion strains, locus YNL209W, strain ssb2, hits give low values 1.03 | S. cerevisiae deletion strains, locus YNL233W, strain BNI4, hits give low values 1.01 | S. cerevisiae deletion strains, locus YNL248C, strain rpa49, hits give low values 1.03 | S. cerevisiae deletion strains, locus YNL250W, strain rad50, hits give low values 1.04 | S. cerevisiae deletion strains, locus YNL271C, strain bni1, hits give low values 1.02 | S. cerevisiae deletion strains, locus YNL298W, strain CLA4, hits give low values 1.02 | S. cerevisiae deletion strains, locus YNL307C, strain MCK1, hits give low values 1.03 | S. cerevisiae deletion strains, locus YNL322C, strain KRE1 (second series), hits give low values 1.05 | S. cerevisiae deletion strains, locus YNL322C, strain KRE1, hits give low values 1.03 | S. cerevisiae deletion strains, locus YNR049C, strain mso1, hits give low values 1.03 | S. cerevisiae deletion strains, locus YNR052C, strain pop2, hits give low values 1.02 | S. cerevisiae deletion strains, locus YOL012C, strain htz1 0.876 | S. cerevisiae deletion strains, locus YOL147C, strain pex11, hits give low values 1.02 | S. cerevisiae deletion strains, locus YOR001W, strain rrp6, hits give low values 1.02 | S. cerevisiae deletion strains, locus YOR061W, strain CKA2, hits give low values 1.01 | S. cerevisiae deletion strains, locus YOR069W, strain VPS5, hits give low values 1.01 | S. cerevisiae deletion strains, locus YOR070C, strain gyp1, hits give low values 1.03 | S. cerevisiae deletion strains, locus YOR080W, strain dia2, hits give low values 1.04 | S. cerevisiae deletion strains, locus YOR083W, strain WHI5, hits give low values 1.01 | S. cerevisiae deletion strains, locus YOR106W, strain vam3, hits give low values 1.07 | S. cerevisiae deletion strains, locus YOR136W, strain idh2, hits give low values 1.05 | S. cerevisiae deletion strains, locus YOR144C, strain elg1, hits give low values 1.04 | S. cerevisiae deletion strains, locus YOR184W, strain ser1, hits give low values 1.03 | S. cerevisiae deletion strains, locus YOR231W, strain MKK1, hits give low values 1.04 | S. cerevisiae deletion strains, locus YOR265W, strain rbl2, hits give low values 1.02 | S. cerevisiae deletion strains, locus YOR270C, strain vph1, hits give low values 1.03 | S. cerevisiae deletion strains, locus YOR290C, strain snf2, hits give low values 0.995 | S. cerevisiae deletion strains, locus YOR316C, strain cot1, hits give low values 1.02 | S. cerevisiae deletion strains, locus YPL051W, strain arl3, hits give low values 1.02 | S. cerevisiae deletion strains, locus YPL055C, strain LGE1, hits give low values 1.03 | S. cerevisiae deletion strains, locus YPL078C, strain atp4, hits give low values 1.03 | S. cerevisiae deletion strains, locus YPL106C, strain sse1, hits give low values 1.06 | S. cerevisiae deletion strains, locus YPL240C, strain hsp82, hits give low values 1.02 | S. cerevisiae deletion strains, locus YPL256C, strain CLN2, hits give low values 1.06 | S. cerevisiae deletion strains, locus YPR119W, strain clb2, hits give low values 1 | S. cerevisiae deletion strains, locus YPR141C, strain kar3, hits give low values 1.03 | S. cerevisiae deletion strains, locus YPR163C, strain tif3, hits give low values 1.03 | S. cerevisiae deletion strains, locus YPR167C, strain met16, hits give low values 1.03 | S. cerevisiae deletion strains, strain wtn01, hits give low values 1.04 | S. cerevisiae strains, strain wild type, hits give low values 1.03

Source: PubChem BioAssay AID1159580 (chemical genetic matrix, 2015)
